# Compound activity (PubChem)
# IL-1B inflam inh: inflammasome signaling inhibition, IL-1 beta readout | THP-1 LPS/ATP IL-1B secretion, AlphaLISA, 16 h; stronger effect = lower value | activity change, % at 57.5 µM | actives 4.7% (n = 360,000) | AID 743279; in the data active = activity change below about -50%; inconclusive = mostly about -30% to -49%; note: % is set by controls: 0 for no effect and ±100 for the full control effect
#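 THP-1 cells pretreated 1 hr with compounds (up to 57.5 uM final), then stimulated with LPS (250 ng/mL final) plus ATP (1.25 mM final); secreted IL-1B measured by AlphaLISA after 16 hr, decreased signal indicating inhibition.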
# DT40 TDP1 CPT: growth inhibition of DT40 Tdp1-/-;hTDP1 cells with camptothecin (screen for TDP1 inhibitors) | chicken DT40 Tdp1-/-;hTDP1 cells + 20 nM CPT, ATP luminescence, 48 h | Potency, µM (titrated, usually from 46.2 µM), for the others: at the top dose activity change, negative = growth inhibition, usual class: inhibitors | actives 12% (n = 420,000) | AID 686979; note: potency is the fitted concentration of half-maximal effect; % is set by controls: 0 for no effect and ±100 for the full control effect; nearly all actives have a fitted effect of over 55% in size
#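 Chicken DT40 Tdp1-/- cells complemented with human TDP1, 400 cells/well, exposed to compounds plus 20 nM camptothecin for at least 48 h at 37 C; viability read as ATP content by CellTiter-Glo luminescence.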
# TDP1 cell noCPT: qHTS for Inhibitors of human tyrosyl-DNA phosphodiesterase 1 (TDP1): qHTS in cells in absence of CPT; AID 686978, 2013; Potency, µM (highest dose often 46.2 µM), inactives show at the top dose activity change, negative = growth inhibition, hits mostly inhibitors; DT40 Tdp1-/- hTDP1 cells, no CPT, ATP luminescence, 48 h; actives 15% (n = 420,000); note: potency is the fitted concentration of half-maximal effect; % is set by controls: 0 for no effect and ±100 for the full control effect; nearly all actives have a fitted effect of over 55% in size
#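 Cells were dispensed at 400 per well, compounds added by pin tool, plates incubated ≥48 hr at 37 °C, then CellTiter-Glo added for 30 min at room temperature before luminescence reading. Line: DT40 Tdp1-/- complemented with hTDP1; camptothecin omitted.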
# SW480 rerep: DNA re-replication induction in SW480 cells. actives 1.8% (n = 340,000). SW480 DNA re-replication, Hoechst DNA content imaging, 48 h. Potency, µM (highest dose often 46.1 µM), for the others: top-dose re-replication activation, actives largely listed as activators; note: potency is the fitted concentration of half-maximal effect; % of control where 0% means no effect; nearly all actives have a fitted effect of over 55% in size
#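 Cells (250 per well) received 23 nL compound or DMSO by pin tool and were kept 48 hr at 37 C, 5% CO2. Nuclei were then stained with Hoechst for 40 min and scanned for DNA content.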
# MCF10A rereplic: induces DNA re-replication in MCF 10a normal breast cells; MCF 10A DNA re-replication, Hoechst nuclear intensity, 48 h; Potency, µM (series often up to 46.1 µM), inactives show at the top dose activity, positive = re-replication, usual class: activators; actives 2.9% (n = 350,000); AID 624296; note: potency is the fitted concentration of half-maximal effect; % of control where 0% means no effect; nearly all actives have a fitted effect of over 50% in size
# Chronic BCR inh: chronic active BCR signaling inhibition; ABC-DLBCL IkBa-CBG/CBR reporter, luminescence ratio, 4 h; Potency, µM (highest dose often 46.1 µM), for the others: at the top dose activity change, negative = inhibition, most hits filed as inhibitors; actives 0.05% (n = 340,000); active = well fitted inhibition curve with a large enough effect in the signal ratio, with a control signal flat, not every such curve was filed as active; inconclusive = small, poorly fitted or top-dose-only effect, or effect the other way, or a change in a side signal; the % refers to the signal ratio;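 note: potency is the fitted concentration of half-maximal effect; plate controls were basal doxycycline-induced cells for no effect and cells given 10 µM MG132 for full effect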
#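 Compounds up to 46 uM were incubated four hours with TMD8 cells whose green CBG68 luciferase is fused to IkappaBalpha; red CBR luminescence normalised the signal, and concentration-effect curves were fitted to fusion, red and ratio data.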
# An asterisk follows results filed as active; ? = inconclusive; · = not tested or not shown; [ ] = dose if it differs, or a comment. An excerpt weighted towards active compounds, which were near 19% of everything screened. Unless noted, calls come from the whole dose curve; as a rule, active = well fitted curve in the direction sought with a large enough effect; inconclusive = small, poorly fitted or top-dose-only effect, or another doubt; inactive = no such curve, though single readings can be large; an effect the other way counts as inactive or inconclusive.
SMILES,IL-1B inflam inh,DT40 TDP1 CPT,TDP1 cell noCPT,SW480 rerep,MCF10A rereplic,Chronic BCR inh
Cn1cnc(C(=O)NCc2ccccc2)c1C(=O)NCc1ccccc1,-2.3,-12.8%,?,-50.6%,26.1%,-0.8%
COc1ccc2cc([C@H](C)CO)ccc2c1,·,13.3%,-13.4%,·,·,·
Nc1c(C(=O)NCc2ccccc2)nnn1Cc1cccc(Br)c1,·,4.61µM*,5.8µM*,·,·,·
O=C(CCCOc1ccccc1)Nc1cccc(S(=O)(=O)N2CCCCCC2)c1,24.5,-25.9%,-21.9%,-21.4%,?,-1.8%
Cc1ccc(-c2nn(-c3ccccc3)cc2CO)o1,-9.1,-0.1%,-5.6%,-21.2%,-0.3%,?
O=C(CN1C(=O)NC(c2ccc(F)cc2)C1=O)NC1CCCCC1 (configuration not stated),15.0,1.7%,-4.7%,-3.3%,-1.8%,-0.8%
CC(=O)Nc1cccc(S(=O)(=O)N2CCCCCC2)c1,-17.6,-2.8%,-1.2%,-6.3%[9.22 µM],1.3%,-9.2%
O=C(Nc1nc(-c2ccc(Cl)cc2)cs1)c1cccnc1,-9.6,?,18.4µM*,-23.9%,?,?
CN(C)C(=O)COc1ccc(C(=O)/C=C/c2cccnc2)cc1,-101.0*,16.4µM*,13µM*,?,?,?
Cc1c(C(=O)N2CCc3ccccc3C2)oc2ccc(S(=O)(=O)N3CCCCCC3)cc12,-14.4,23.1µM*,18.4µM*,8.1%,?,3.9%
CCOC(=O)CN(C(=O)CSc1nnc2c(n1)[nH]c1ccc(OC)cc12)c1ccc(F)cc1,-58.8*,20.6µM*,?,3.3%,-0.2%,?
O=C(CNc1cccc2ccccc12)N/N=C/c1ccc[nH]1,-24.9,8.9%,-12.2%,-9.4%,2.6%,?
CCC1CN(C(=O)N2CCC(C(=O)NCCc3ccc(Cl)cc3)CC2)c2ccccc2O1 (configuration not stated),·,16.4µM*,14.6µM*,·,·,·
O=C(c1ccc(CS(=O)c2ccc(F)cc2)o1)N1CCN(C2CCCCC2)CC1 (configuration not stated),43.8,-3.0%,0.1%,5.8%,4.2%,-5.2%
Cc1cc(C)cc(NC(=O)CN2CCC(C(=O)c3ccccc3)CC2)c1,-14.7,-14.4%,-28.9%,-2.6%,-5.5%,-15.7%
Cc1ccc(N2C(=O)CSC2c2cccnc2)c(Cl)c1 (configuration not stated),25.7,18.4µM*,20.6µM*,?,?,?
C=CCN1C(c2ccccc2)=CS/C1=C(\C#N)c1nnc2n1CCCCC2,-17.4,?,?,2.2%,-9.6%,-4.1%
CC(NC(=O)c1ccc(OC2CCN(Cc3ccccn3)CC2)cc1)c1nccs1 (configuration not stated),0.0,2.9%,-9.2%,-0.7%,2.2%,-10.5%
COc1ccc2cc(C(c3nnnn3C(C)(C)C)N3CCc4ccccc4C3)c(=O)[nH]c2c1 (configuration not stated),·,·,·,·,·,-18.0%
COc1ccc(CSc2nc(C)[nH]c2[N+](=O)[O-])cc1[N+](=O)[O-],18.1,14.2%,-9.5%,2.1%,-0.7%,?
COc1cc(SC)ccc1C(=O)NCCc1ccccc1,-7.4,14.6µM*,-107.0%,?,?,-2.1%
COc1ccccc1N(Cc1cc(=O)[nH]c2ccccc12)C(=O)c1ccc([N+](=O)[O-])cc1,7.4,20.6µM*,11.6µM*,3.1%,-3.4%,?
COc1ccc(NC(=O)C2(C)CCN2Cc2ccc3ccccc3c2)cc1OC (configuration not stated),-18.0,?,?,·,·,·
CCOC(=O)c1ccc(N2C(=O)c3n[nH]c(-c4ccco4)c3C2c2ccc(OC)cc2OC)cc1 (configuration not stated),·,23.1µM*,18.4µM*,·,·,·
COc1ccc(Oc2ccc(NC(=O)c3ccccc3C)cc2)cc1,?,?,20.6µM*,?,-4.0%,?
SMILES,IL-1B inflam inh,DT40 TDP1 CPT,TDP1 cell noCPT,SW480 rerep,MCF10A rereplic,Chronic BCR inh
COc1ccc(NC(=O)C(Cc2ccccc2)NS(=O)(=O)c2ccc3c(c2)CCN3C(C)=O)cc1 (configuration not stated),·,-28.6%,?,·,·,·
CCN(C[C@H]1N[C@@](Cc2ccccc2)(C(=O)OC)[C@H]2C(=O)N(C)C(=O)[C@@H]12)S(=O)(=O)c1ccc(OC(F)(F)F)cc1,-27.2,?,16.4µM*,?,-8.3%,?
O=C(NC(=O)c1ccccc1)OCCN1C(=O)c2ccccc2C1=O,0.0,4.1%,4.1%,0.1%,-8.9%,-0.2%
O=C(NCc1ccccc1OC(F)(F)F)C1CCC(=O)N(C2CC2)C1 (configuration not stated),12.8,7.6%,0.3%,-1.2%,1.7%,-5.8%
O=C(NCCc1ccccc1)C(=O)NCC(c1cccnc1)N1CCN(c2ccccc2F)CC1 (configuration not stated),·,20.6µM*,?,·,·,·
O=c1[nH]nnc2cc(Cl)ccc12,7.0,15.2%,-6.9%,-0.6%,0.5%,·
O=C(Nc1cccnc1)Nc1ccccc1Cl,10.1,?,-8.2%,1.2%,-0.6%,?
N#C/C(=C1\SCC(c2ccccc2Cl)S1)n1ccnc1 (configuration not stated),·,?,23.7µM*,·,·,·
CC(=O)Nc1cc(-c2cccc(N)c2)cn2c(-c3ccc(C(C)=O)cc3)cnc12,7.8,?,10.3µM*,·,·,·
O=C(NC(c1ccccc1)c1ccsc1)C1CCN(CCOc2ccc(Cl)cc2Cl)CC1 (configuration not stated),-68.0*,?,?,·,·,·
O=[N+]([O-])c1ccc(S(=O)(=O)CC(CN2CCOCC2)N2CCOCC2)cc1 (configuration not stated),-73.6*,?,?,25.9%,?,?
COC(=O)[C@@]1(Cc2ccccc2)[C@H]2C(=O)N(Cc3ccccc3)C(=O)[C@H]2[C@H]2CN=C(SCC(=O)c3ccccc3)N21,-14.0,?,18.4µM*,0.7%[9.22 µM],-4.4%,2.7%
CCOc1ccc(Oc2c(/C=N/NC(N)=O)c(C)nn2-c2ccccc2)cc1,-28.1,-1.8%,?,-4.2%,0.6%,-10.9%
